The OligoGym collection

What follows are sequences tested against LHFPL4 (assay: pooled miR-30 sensor sort-seq; sequence = guide strand). Conditions: shRNA.
Further: reference of the scale not given here.

| Sequence | sensor-assay potency score (higher = more potent) |
| --- | --- |
| AGATCTTGTAGACCGTAGCCGT | -1.61 |
| TTGTAGACCGTAGCCGTGTTGC | -0.989 |
| TTCCGCATGTAGTGCTCGTGGT | -0.829 |
| TGGATGAAGACCACCACGTTGA | -0.905 |

These sequences were tested against LHFPL5 in the same assay as above. Conditions: shRNA.

| Sequence | sensor-assay potency score (higher = more potent) |
| --- | --- |
| TTGTCTCAGGAGACTGTCCAGT | -0.336 |
| AACATAAGTAACACATTTCTGA | -0.109 |
| TATAACAAATTACTTGAACATA | -1.51 |
| TTGAACATAAGTAACACATTTC | -0.364 |
| TACAGTAGGAGGTCTTGTCTCA | -0.0507 |
| TAGTTGGTATGGTAGATCTTGG | -1.03 |
| TTGACGCTGTCGCCGATCCAGT | -1.35 |
| TAGTGTTATAATAAAAGGCTTC | -0.225 |
| TTGCAGATGAAGAACAGGCTGA | 0.379 |
| TAACACATTTCTGAAGCTGGTA | 0.181 |
| TAGACTGTGGCCGTGTTGCAGA | -0.721 |
| TTCTGGTTGAGTCAGTGTGGGC | -1.68 |

What follows are sequences tested against LHX3 in the same assay as above. Conditions: shRNA.

| Sequence | sensor-assay potency score (higher = more potent) |
| --- | --- |
| TTGTCCGACTTGGAGCCGCCGC | -1.19 |
| TTGAAAAAGTCGTCCTTGCAGT | -0.456 |
| TGCACTTGAGACACTTGCTGTG | -0.126 |
| TAGGTCAGAACTGGGTCCGTTC | -0.902 |
| TTGGCAACAGACATCTGTGGGT | 0.209 |
| ATGAGGTAGAACTCGTCGCCCG | -1.34 |
| TTGCAGTAAACGCTCTCCCCTC | -0.865 |
| TTGAAGTCTTGGAAAGAGCTGA | 0.479 |
| TTGAGACACTTGCTGTGCCAGT | -0.489 |
| TTTCATGTCTAGAAATAGCAGC | 0.283 |
| TTTGGCAACAGACATCTGTGGG | -0.246 |
| TTTGACTTACACACAGGCCAGC | -0.684 |

What follows are sequences tested against LHX9 in the same assay as above. Conditions: shRNA.

| Sequence | sensor-assay potency score (higher = more potent) |
| --- | --- |
| TGCGTTTTGGAACCAAACCTGC | -1.08 |
| TTTCTGGGCAAGCTGCTTGAGG | -0.927 |
| TGTCACTACAGTGATAGTGGGA | 0.281 |
| TTAAAGTGGTCGCAGTGCCGGG | -1.18 |
| TTCCTTCTGAATTTGGCTCGTG | 0.209 |
| TTGAGGTCCTTGGCATCCGGGT | -1.42 |
| TAGTTTGTGAGGGGCTTCCGGA | -1.17 |
| TTTCATGGTCCGGAGCTGGTGA | -0.253 |
| TACAGTGATAGTGGGATTGGTC | -0.245 |
| TTCTGAATTTGGCTCGTGCGTT | -1.08 |
| TTACATTCACAGCACTTCAGGC | -0.155 |
| TAAAGTGGTCGCAGTGCCGGGT | -0.418 |
